From PubChem BioAssay (EPA / NIEHS)
Calls of active or inactive are those of the source. The calls were made as follows: active = hit-call score of the fitted dose curve at least 0.9, where 1 is the maximum; inactive = score below 0.9.

Legend:
[1] = read-out: Interleukin-6 (IL6), IL6 (gene 3569); test: BSK_CASM3C_IL6: BioMAP Diversity Plus: CASM3C Assay for Interleukin-6 (IL6) Biomarker Activity for (AID 2283040); conditions: primary human coronary artery smooth muscle cells; actives raise or lower the signal
[2] = read-out: Tissue plasminogen activator (tPA), PLAT (gene 5327); test: BSK_BE3C_tPA: BioMAP Diversity Plus: BE3C Assay for Tissue plasminogen activator (tPA) Biomarker Activity (AID 2283041); conditions: primary human bronchial epithelial cells; actives raise or lower the signal;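 as to outcome: tPA level quantified by ELISA one day after compound addition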
Summary of the method: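 ELISA read-out of tPA on human primary bronchial epithelial cells, 24 h post-dosing; bidirectional fit vs DMSO negative control/baseline.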

[3] = read-out: Interleukin-8 (IL8), CXCL8 (gene 3576); test: BSK_CASM3C_IL8: BioMAP Diversity Plus: CASM3C Assay for Interleukin-8 (IL8) Biomarker Activity (AID 2283042); conditions: primary human coronary artery smooth muscle cells; actives raise or lower the signal;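 also: IL-8 protein level quantified by ELISA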
[4] = read-out: Human Leukocyte Antigen - DR isotype (HLADR), HLA-DRA (gene 3122); test: BSK_CASM3C_HLADR: BioMAP Diversity Plus: CASM3C Assay for Human Leukocyte Antigen - DR isotype (HLADR) Biomarker Activity (AID 2283043); conditions: primary human coronary artery smooth muscle cells; actives raise or lower the signal;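 also: cell-surface HLA-DR protein level quantified by ELISA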
[5] = read-out: Macrophage colony-stimulating factor (MCSF), CSF1 (gene 1435); test: BSK_CASM3C_MCSF: BioMAP Diversity Plus: CASM3C Assay for Macrophage colony-stimulating factor (MCSF) Biomarker Activity (AID 2283044); conditions: primary human coronary artery smooth muscle cells; actives raise or lower the signal;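 also: M-CSF protein amount quantified by ELISA after 24 h exposure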
[6] = read-out: Low-density lipoprotein receptor (LDLR), LDLR (gene 3949); test: BSK_CASM3C_LDLR: BioMAP Diversity Plus: CASM3C Assay for Low-density lipoprotein receptor (LDLR) Biomarker Activity (AID 2283045); conditions: primary human coronary artery smooth muscle cells; actives raise or lower the signal;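 also: LDLR protein level on the cell surface quantified by ELISA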
[7] = read-out: Monocyte Chemoattractant Protein-1 (MCP1), CCL2 (gene 6347); test: BSK_CASM3C_MCP1: BioMAP Diversity Plus: CASM3C Assay for Monocyte Chemoattractant Protein-1 (MCP1) Biomarker Activity (AID 2283046); conditions: primary human coronary artery smooth muscle cells; actives raise or lower the signal;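 also: MCP-1 level quantified by ELISA 24 h after dosing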
[8] = BSK_CASM3C_Proliferation: Cell Proliferation Assessment in the BioMAP Diversity Plus: CASM3C Assay (AID 2283047); conditions: primary human coronary artery smooth muscle cells;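 also: sulforhodamine B total protein stain as relative cell number at 560 nm; sub-confluent cells exposed 48 h before staining; fitted both ways against DMSO so gain or loss of cell number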
[9] = read-out: Monokine induced gamma interferon (MIG), CXCL9 (gene 4283); test: BSK_CASM3C_MIG: BioMAP Diversity Plus: CASM3C Assay for Monokine induced gamma interferon (MIG) Biomarker Activity (AID 2283048); conditions: primary human coronary artery smooth muscle cells; actives raise or lower the signal;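 also: MIG protein level measured by ELISA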
[10] = read-out: serum amyloid A (SAA), SAA1 (gene 6288); test: BSK_CASM3C_SAA: BioMAP Diversity Plus: CASM3C Assay for serum amyloid A (SAA) Biomarker Activity (AID 2283049); conditions: primary human coronary artery smooth muscle cells; actives raise or lower the signal;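 also: SAA protein level quantified by ELISA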

| Compound | outcome [1] | outcome [2] | outcome [3] | outcome [4] | outcome [5] | AC50 [6] | outcome [7] | outcome [8] | outcome [9] | outcome [10] | outcome [6] | AC50 [8] | AC50 [2] | AC50 [5] | AC50 [7] | AC50 [9] | AC50 [3] | AC50 [1] | AC50 [10] |
| --- | --- | --- | --- | --- | --- | --- | --- | --- | --- | --- | --- | --- | --- | --- | --- | --- | --- | --- | --- |
| C=CCC1=C(C)[C@@H](OC(=O)[C@@H]2[C@@H](C=C(C)C)C2(C)C)CC1=O | inactive | inactive | inactive | inactive | inactive | 20 µM (active) | inactive | inactive | inactive | inactive |  |  |  |  |  |  |  |  |  |
| COP(=S)(OC)Oc1nc(Cl)c(Cl)cc1Cl | inactive | inactive | inactive | inactive | inactive |  | inactive |  | inactive | inactive | inactive | 32.1 µM (active) |  |  |  |  |  |  |  |
| N#CC(CCc1ccc(Cl)cc1)(Cn1cncn1)c1ccccc1 (stereo not given) | inactive | inactive | inactive | inactive | inactive |  | inactive | inactive | inactive | inactive | inactive |  |  |  |  |  |  |  |  |
| CN(C)C(=S)SSC(=S)N(C)C | inactive |  | inactive | inactive |  |  |  |  |  | inactive | inactive | 12.6 µM (active) | 12 µM (active) | 12 µM (active) | 20 µM (active) | 14.6 µM (active) |  |  |  |
| CCCCNC(=O)n1c(NC(=O)OC)nc2ccccc21 | inactive | inactive | inactive | inactive | inactive |  | inactive | inactive | inactive | inactive | inactive |  |  |  |  |  |  |  |  |
| C=CC1(C)OC(=O)N(c2cc(Cl)cc(Cl)c2)C1=O (stereo not given) | inactive | inactive | inactive | inactive | inactive |  | inactive | inactive | inactive | inactive | inactive |  |  |  |  |  |  |  |  |
| Cc1cc(Cl)ccc1OCC(=O)O | inactive | inactive | inactive | inactive | inactive |  | inactive | inactive | inactive | inactive | inactive |  |  |  |  |  |  |  |  |
| N#Cc1nn(-c2c(Cl)cc(C(F)(F)F)cc2Cl)c(N)c1S(=O)C(F)(F)F (stereo not given) | inactive | inactive | inactive | inactive |  |  | inactive |  | inactive | inactive | inactive | 20 µM (active) |  | 25.1 µM (active) |  |  |  |  |  |
| COC(=O)N(OC)c1ccccc1COc1ccn(-c2ccc(Cl)cc2)n1 | inactive | inactive |  | inactive | inactive |  | inactive |  | inactive | inactive | inactive | 6.45 µM (active) |  |  |  |  | 15.8 µM (active) |  |  |
| CCOC(=O)C(Cl)Cc1cc(-n2nc(C)n(C(F)F)c2=O)c(F)cc1Cl (stereo not given) | inactive | inactive | inactive | inactive | inactive |  | inactive | inactive | inactive | inactive | inactive |  |  |  |  |  |  |  |  |
| Cc1ccc(-c2c(Cl)nc(C#N)n2S(=O)(=O)N(C)C)cc1 | inactive | inactive | inactive | inactive | inactive |  | inactive | inactive | inactive | inactive | inactive |  |  |  |  |  |  |  |  |
| O=C(Nc1ccccc1)Nc1ccnc(Cl)c1 | inactive | inactive |  | inactive | inactive |  | inactive |  | inactive | inactive | inactive | 28.6 µM (active) |  |  |  |  | 13 µM (active) |  |  |
| COc1ccc(C(c2ccc(OC)cc2)C(Cl)(Cl)Cl)cc1 |  | inactive | inactive | inactive | inactive |  | inactive |  | inactive | inactive | inactive | 15.1 µM (active) |  |  |  |  |  | 14 µM (active) |  |
| CCOP(=S)(OCC)SCn1c(=O)oc2cc(Cl)ccc21 | inactive | inactive |  | inactive | inactive |  | inactive | inactive | inactive | inactive | inactive |  |  |  |  |  | 4.25 µM (active) |  |  |
| CC1=C(C(=O)Nc2ccccc2)SCCO1 | inactive | inactive | inactive | inactive |  |  | inactive | inactive | inactive | inactive | inactive |  |  | 0.524 µM (active) |  |  |  |  |  |
| CCOC(=O)CC(SP(=S)(OC)OC)C(=O)OCC (stereo not given) | inactive | inactive | inactive | inactive | inactive |  | inactive | inactive | inactive | inactive | inactive |  |  |  |  |  |  |  |  |
| CS/C(C)=N/OC(=O)N(C)SN(C)C(=O)O/N=C(\C)SC |  | inactive |  | inactive |  |  |  |  |  |  | inactive | 6.19 µM (active) |  | 28.9 µM (active) | 34.7 µM (active) | 35 µM (active) | 32.1 µM (active) | 35 µM (active) | 20 µM (active) |
| CCNc1nc(Cl)nc(NCC)n1 | inactive | inactive | inactive | inactive | inactive |  | inactive | inactive | inactive | inactive | inactive |  |  |  |  |  |  |  |  |
